Results filed as inconclusive are left out. Activity calls are given as the source filed them. Cut-off read from the data, not from the text of the source, unless noted: active = response above about 15%; inactive = the rest.

The nature of assay [1]: rapamycin-like changes in RPL19A-GFP expression – cell-based, S. cerevisiae, multiplex flow cytometry, primary screen (AID 1862; in the data active = percent of DMSO control GFP below about 86%;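 note: lower values mimic rapamycin by blocking the RPL19A rise seen in DMSO cells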). As to conditions: S. cerevisiae RPL19A-GFP strain, flow cytometry fluorescence, 3 h; at 10 µM; stronger effect = lower value.
A short description of assay [2]: TOR pathway GLN3 branch reporter MEP2-GFP changes – S. cerevisiae, multiplex flow cytometry, primary screen (AID 1867;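 active = GFP response, as percent of the DMSO control, above the screen-wide mean plus 3 SD, about 139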;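 note: median GFP channel fluorescence of barcode-gated MEP2-GFP cells measured by flow cytometry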). As to conditions: S. cerevisiae MEP2-GFP strain, 3 h, at 10 µM, stronger effect = higher value, 100% means same as DMSO wells.
The nature of assay [3]: TOR pathway RTG branch CIT2 reporter changes – S. cerevisiae, GFP fusion, multiplex flow cytometry, primary screen (AID 1870;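 active = percent response above a set limit, the screen-wide mean plus 3 SD, cut at about 130% in these data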;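 note: barcoded CIT2-GFP strain pooled with four other GFP strains with rapamycin as positive control; median GFP fluorescence per well over plate mean of DMSO wells so 100% = DMSO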). As to conditions: S. cerevisiae CIT2-GFP expression, 3 h, at 10 µM, stronger effect = higher value.
A short description of assay [4]: TOR pathway LAP4-GFP level changes – S. cerevisiae, multiplex flow cytometry, primary screen (AID 1873;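 active = GFP signal, as percent of the solvent control, above the screen mean plus 3 SD, about 149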). The following applies: S. cerevisiae LAP4-GFP expression, 3 h, at 10 µM, stronger effect = higher value.
Assay [5] is described as follows: yeast AGP1-GFP level changes, GLN3 branch – cell-based, multiplex flow cytometry, S. cerevisiae, primary screen (AID 1887;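 active = GFP signal above the screen-wide mean plus 3 SD, that is over about 124.5% of the solvent control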;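 note: AGP1-GFP fusion strain of S. cerevisiae within a five-strain barcoded multiplex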). The following applies: 3 h, at 10 µM, stronger effect = higher value.
Assay [6] can be described thus: reduced mouse 2C T cell binding to pMHC/ICAM-1 vesicles – MLPCN validation set, flow cytometry, LFA-1/ICAM-1 modulator project, pilot screen (AID 2523;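 active = response below a set limit, under 55% cells CD8-positive and vesicle-bound, and CD8 cells' 90th-percentile brightness under 279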;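 for vesicle binding response: mean PE anti-B7-1 fluorescence of CD8+ cells relative to row control; 100% = QL9-loaded vesicles with DMSO vehicle in the same plate row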). As to conditions: 2C mouse CD8+ T cells, at 7 µM, stronger effect = lower value; double positive events: measured here: CD8+/vesicle+ event percentage.
The target in assay [7] is Integrin beta-1 (Homo sapiens) + Integrin alpha-4 (Homo sapiens) (UniProt P13612+P05556). The experiment in a line: alpha4beta1 integrin LIBS antibody binding reduction – U937 cells, HUTS-21 mAb, flow cytometry, validation set, VLA-4 allosteric modulator project, pilot screen (AID 2674;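 active = inhibition above 50%, about 3 SD of the validation set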;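 note: antibody binding induced by the VLA-4 ligand LDV present at three times its Kd; 0% = LDV ligand with antibody and no compound and 100% = antibody without LDV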). As to conditions: HUTS-21 LIBS mAb binding, at 6.7 µM, stronger effect = higher value, binding induced by LDV ligand.
Integrin beta-1 (Homo sapiens) + Integrin alpha-4 (Homo sapiens), sequence (P05556 whole entry, looked up): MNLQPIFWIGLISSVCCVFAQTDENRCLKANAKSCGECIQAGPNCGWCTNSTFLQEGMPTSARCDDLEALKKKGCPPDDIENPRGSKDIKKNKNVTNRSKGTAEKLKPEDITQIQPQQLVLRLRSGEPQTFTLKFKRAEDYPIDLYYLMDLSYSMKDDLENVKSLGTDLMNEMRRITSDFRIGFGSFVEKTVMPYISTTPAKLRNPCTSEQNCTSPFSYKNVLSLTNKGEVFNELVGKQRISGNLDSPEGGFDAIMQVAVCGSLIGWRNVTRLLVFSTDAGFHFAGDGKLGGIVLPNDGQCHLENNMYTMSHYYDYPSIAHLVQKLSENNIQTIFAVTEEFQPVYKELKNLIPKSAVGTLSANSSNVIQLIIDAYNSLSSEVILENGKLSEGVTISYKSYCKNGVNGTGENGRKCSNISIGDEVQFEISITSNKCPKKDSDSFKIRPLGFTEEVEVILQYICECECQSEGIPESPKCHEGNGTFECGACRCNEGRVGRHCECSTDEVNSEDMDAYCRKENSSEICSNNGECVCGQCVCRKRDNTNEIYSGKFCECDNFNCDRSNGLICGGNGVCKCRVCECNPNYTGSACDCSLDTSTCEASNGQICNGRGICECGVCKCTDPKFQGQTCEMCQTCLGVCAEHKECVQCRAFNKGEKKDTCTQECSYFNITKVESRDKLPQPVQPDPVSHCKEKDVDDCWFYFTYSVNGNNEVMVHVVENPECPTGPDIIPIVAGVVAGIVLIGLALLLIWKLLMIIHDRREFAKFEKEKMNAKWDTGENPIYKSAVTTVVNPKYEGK
Integrin beta-1 (Homo sapiens) + Integrin alpha-4 (Homo sapiens), sequence (P13612 whole entry, looked up): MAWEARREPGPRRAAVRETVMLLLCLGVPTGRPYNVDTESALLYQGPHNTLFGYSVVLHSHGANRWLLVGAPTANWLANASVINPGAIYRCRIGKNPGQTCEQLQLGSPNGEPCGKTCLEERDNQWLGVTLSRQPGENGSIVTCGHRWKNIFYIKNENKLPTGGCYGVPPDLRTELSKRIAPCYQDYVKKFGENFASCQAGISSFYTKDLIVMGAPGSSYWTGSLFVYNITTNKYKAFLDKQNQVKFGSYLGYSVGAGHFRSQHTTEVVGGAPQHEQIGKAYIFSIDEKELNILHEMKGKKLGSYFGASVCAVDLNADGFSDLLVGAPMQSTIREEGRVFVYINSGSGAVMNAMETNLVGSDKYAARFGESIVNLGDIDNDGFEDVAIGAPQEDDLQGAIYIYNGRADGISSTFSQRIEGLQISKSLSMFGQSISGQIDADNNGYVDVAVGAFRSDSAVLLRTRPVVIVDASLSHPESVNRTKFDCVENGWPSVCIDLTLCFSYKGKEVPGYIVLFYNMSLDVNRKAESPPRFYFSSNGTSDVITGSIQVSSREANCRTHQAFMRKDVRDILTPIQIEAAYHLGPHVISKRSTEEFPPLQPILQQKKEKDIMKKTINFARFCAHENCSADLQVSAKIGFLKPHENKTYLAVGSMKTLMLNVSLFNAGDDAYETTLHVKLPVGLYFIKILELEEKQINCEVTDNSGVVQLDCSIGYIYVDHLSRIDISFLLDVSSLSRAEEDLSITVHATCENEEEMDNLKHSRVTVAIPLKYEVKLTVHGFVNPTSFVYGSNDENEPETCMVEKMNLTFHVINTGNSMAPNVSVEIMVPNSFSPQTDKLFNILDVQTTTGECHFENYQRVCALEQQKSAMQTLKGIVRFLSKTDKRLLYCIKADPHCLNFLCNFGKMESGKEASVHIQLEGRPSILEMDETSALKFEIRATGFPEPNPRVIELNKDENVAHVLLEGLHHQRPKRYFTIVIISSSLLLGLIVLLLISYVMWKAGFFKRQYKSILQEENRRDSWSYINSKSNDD

Assay [8] can be described thus: calorie-restriction mimetic ROS inhibitors, yeast – validation compound set, pilot screen (AID 2706;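 active = superoxide response below 65% of plate, a cut near 3 SD across the whole screen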;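 note: yeast exposed to compound for one week at 30 degrees C before staining; 100% = mean of all compound wells on the same plate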). The following applies: S. cerevisiae aging, superoxide DHE fluorescence; at 10 µM, stronger effect = lower value.
Assay [9] addresses Beta-adrenergic receptor kinase 1 (Homo sapiens) (UniProt P25098). The experiment in a line: GRK2 binders displacing RNA aptamer, biochemical, validation, human GRK2, bead flow cytometry (AID 488806;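 active = aptamer binding inhibition above 30%, about 3 SD of noise from non-fluorescent compounds; inactive = inhibition at or below 30%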). The following applies: bead-bound GRK2, FAM-aptamer displacement, at 10 µM, stronger effect = higher value.
Assay [10] addresses AP-2 complex subunit beta (Homo sapiens) (UniProt P63010). The experiment in a line: beta-arrestin/AP2 interaction blockers – biochemical, validation set, GST-AP2 beads, flow cytometry, pilot screen (AID 504541;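 active = inhibition above 54%, about 3 SD of non-fluorescent compounds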;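 note: AP2 carries R879A mutation and is captured from E. coli lysate; bead-bound FITC arrestin peptide fluorescence measuring arrestin peptide binding to AP2; 0% = DMSO wells and 100% = excess unlabeled arrestin peptide control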). The following applies: FITC arrestin peptide, at 10 µM, stronger effect = higher value, AP2 beta2 appendage fragment, R879A mutant.
The nature of assay [11]: cytosolic pH regulators acting via V-ATPase – S. cerevisiae, pHLuorin, HTS validation (AID 504600).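 Note: plate controls were DMSO for no effect and reference compound for full effect.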 The following applies: V-ATPase proton transport, at 10 µM, stronger effect = higher value.
For assay [12], the system named is anti-desmoglein-3 scFv antibody binding to human DSG3. The experiment in a line: blockers of pathogenic pemphigus antibody–desmoglein-3 binding – biochemical, validation compound set, bead-based, flow cytometry, pilot screen (AID 588368;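 active = binding below the plate cutoff, the plate median minus 3 SD, with a reading above zero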;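 note: signal is the median channel fluorescence of bead-bound GFP antibody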). The following applies: Protein G beads, DSG3-Fc, scFv-GFP binding, at 10 µM, stronger effect = lower value.
Assay [13] in a line: Nile Red efflux blockade in pump-expressing yeast – validation compound set, multiplex, phenotypic, pilot screen (AID 588506;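 active = efflux inhibition above 0.42, the validation set average plus 4 SD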;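 note: Nile Red retained in cells so higher fluorescence means more efflux inhibition; 0 = negative control wells and 1 = enniatin B 25 µM full block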). As to conditions: S. cerevisiae pump-expressing triplex, Nile Red efflux flow cytometry; at 10 µM; stronger effect = higher value; the pumps come from Candida albicans.
Assay [14] deals with ATP-binding cassette sub-family B member 6 (Homo sapiens) (UniProt Q9NP58). The experiment in a line: blockers of ABCB6-driven porphyrin uptake – K562-ABCB6 cells, flow cytometry, validation set, pilot screen (AID 588550;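 active = inhibition above the screen-wide mean plus 3 SD, about 51%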;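 note: 0% = DMSO wells and 100% = benzethonium chloride 70 µM positive control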). As to conditions: K562-ABCB6 porphyrin accumulation, 1 h, at 10 µM, stronger effect = higher value.
ATP-binding cassette sub-family B member 6 (Homo sapiens), sequence (Q9NP58 whole entry, looked up): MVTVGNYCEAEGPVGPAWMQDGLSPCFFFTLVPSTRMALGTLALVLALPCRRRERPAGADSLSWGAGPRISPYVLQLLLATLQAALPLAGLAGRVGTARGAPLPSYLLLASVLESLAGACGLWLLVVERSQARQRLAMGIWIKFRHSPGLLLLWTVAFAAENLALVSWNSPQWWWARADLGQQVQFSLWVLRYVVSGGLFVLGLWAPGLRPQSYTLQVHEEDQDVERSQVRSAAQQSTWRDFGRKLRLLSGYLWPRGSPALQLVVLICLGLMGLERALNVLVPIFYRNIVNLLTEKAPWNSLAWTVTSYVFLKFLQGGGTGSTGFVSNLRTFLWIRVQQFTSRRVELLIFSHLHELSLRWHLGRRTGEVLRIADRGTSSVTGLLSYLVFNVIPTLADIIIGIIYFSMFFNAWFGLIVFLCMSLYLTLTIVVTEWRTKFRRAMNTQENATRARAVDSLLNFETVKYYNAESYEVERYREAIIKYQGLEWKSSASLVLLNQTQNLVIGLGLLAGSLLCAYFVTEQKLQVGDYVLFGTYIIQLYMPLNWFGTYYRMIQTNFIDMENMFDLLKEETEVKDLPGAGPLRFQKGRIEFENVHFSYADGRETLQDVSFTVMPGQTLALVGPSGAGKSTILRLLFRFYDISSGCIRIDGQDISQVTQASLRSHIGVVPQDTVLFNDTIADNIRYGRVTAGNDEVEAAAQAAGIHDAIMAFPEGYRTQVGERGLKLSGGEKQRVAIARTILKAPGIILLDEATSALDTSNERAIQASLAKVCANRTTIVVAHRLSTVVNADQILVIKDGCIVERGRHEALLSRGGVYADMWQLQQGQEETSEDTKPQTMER
Assay [15] can be described thus: AML differentiation inducers, ER-HoxA9 marrow cells – cell-based, GFP/MAC1 double positive, flow cytometry, validation set, primary screen (AID 588685;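 active = differentiation response of at least 50%, scaled between solvent and reference control, from cells with both markers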;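 note: compound exposure lasts four days before antibody staining and flow analysis; 0% = DMSO wells and 100% = 5 µM fulvestrant positive control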). The following applies: stronger effect = higher value, normalized: vehicle 0, fulvestrant 100.

AP-2 complex subunit beta (Homo sapiens), sequence (P63010 whole entry, looked up, the tested form may be a part, one chain of several): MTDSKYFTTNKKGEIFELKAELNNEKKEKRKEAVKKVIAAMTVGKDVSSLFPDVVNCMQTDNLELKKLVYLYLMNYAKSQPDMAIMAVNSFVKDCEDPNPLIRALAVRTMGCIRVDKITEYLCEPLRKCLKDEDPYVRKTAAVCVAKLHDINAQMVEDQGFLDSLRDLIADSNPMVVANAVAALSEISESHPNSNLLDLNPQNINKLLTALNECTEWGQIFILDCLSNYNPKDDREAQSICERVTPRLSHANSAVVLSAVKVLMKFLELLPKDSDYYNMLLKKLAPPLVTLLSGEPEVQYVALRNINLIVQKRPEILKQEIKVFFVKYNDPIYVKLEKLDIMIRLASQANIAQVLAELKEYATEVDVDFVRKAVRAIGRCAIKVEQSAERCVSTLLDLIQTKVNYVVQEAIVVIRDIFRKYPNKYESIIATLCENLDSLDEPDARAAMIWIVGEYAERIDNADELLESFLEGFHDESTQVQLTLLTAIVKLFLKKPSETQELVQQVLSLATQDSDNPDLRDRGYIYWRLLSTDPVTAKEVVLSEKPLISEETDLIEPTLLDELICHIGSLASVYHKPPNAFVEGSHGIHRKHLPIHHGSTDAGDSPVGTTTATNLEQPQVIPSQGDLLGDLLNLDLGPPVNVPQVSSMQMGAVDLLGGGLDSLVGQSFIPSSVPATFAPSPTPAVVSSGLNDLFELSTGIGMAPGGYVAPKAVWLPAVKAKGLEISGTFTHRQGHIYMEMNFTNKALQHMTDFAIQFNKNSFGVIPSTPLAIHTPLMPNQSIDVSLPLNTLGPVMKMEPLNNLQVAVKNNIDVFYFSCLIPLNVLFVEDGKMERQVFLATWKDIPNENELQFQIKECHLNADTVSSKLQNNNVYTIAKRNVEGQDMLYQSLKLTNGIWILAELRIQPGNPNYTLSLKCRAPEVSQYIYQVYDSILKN
Beta-adrenergic receptor kinase 1 (Homo sapiens), sequence (P25098 whole entry, looked up): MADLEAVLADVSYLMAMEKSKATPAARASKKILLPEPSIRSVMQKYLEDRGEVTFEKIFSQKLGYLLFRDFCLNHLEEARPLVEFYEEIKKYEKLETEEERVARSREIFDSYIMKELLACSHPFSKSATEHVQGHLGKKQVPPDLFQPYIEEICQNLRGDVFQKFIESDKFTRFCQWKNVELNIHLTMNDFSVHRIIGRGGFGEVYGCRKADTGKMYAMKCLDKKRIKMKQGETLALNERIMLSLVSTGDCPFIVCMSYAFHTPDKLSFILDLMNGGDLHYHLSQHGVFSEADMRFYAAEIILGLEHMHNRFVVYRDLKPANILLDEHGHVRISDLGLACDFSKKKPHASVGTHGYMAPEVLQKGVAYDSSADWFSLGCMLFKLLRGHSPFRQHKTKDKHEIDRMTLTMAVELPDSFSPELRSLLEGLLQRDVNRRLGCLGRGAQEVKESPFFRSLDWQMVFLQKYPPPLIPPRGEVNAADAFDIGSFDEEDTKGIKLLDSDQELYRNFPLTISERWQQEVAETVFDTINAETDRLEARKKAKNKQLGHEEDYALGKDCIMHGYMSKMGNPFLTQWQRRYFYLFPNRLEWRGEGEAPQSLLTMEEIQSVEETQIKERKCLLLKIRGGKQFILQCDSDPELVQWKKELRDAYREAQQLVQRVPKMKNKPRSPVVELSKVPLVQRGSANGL

Turning to `NCCCC(=O)O`, the percent of DMSO control GFP in assay [1] is 97.8% (inactive). Moreover, the GFP response vs DMSO in assay [2] was 99.9% (inactive); in assay [4], 103% (inactive). Moreover, the percent response of DMSO control in assay [3] was 95.9% (inactive). In addition, in [5], the GFP response, % of DMSO is 96.7% (inactive). This compound also gave a double positive events in assay [6] of 57.8%. Further, the vesicle binding response in assay [6] was 192% (inactive). In addition, the inhibition in assay [7] was 10.9% (inactive); in assay [10] it was 2.65% (inactive); in assay [14] it was -31% (inactive). The superoxide response (% of plate) in assay [8] was 103% (inactive). Besides, the aptamer binding inhibition in [9] is 0% (inactive). Moreover, the response in [11] was -1.76% (inactive). The binding (% of control) in assay [12] is 99.8% (inactive). For the same compound, in [13], the efflux inhibition (fraction of control) was 0.94 (active). In addition, in assay [15], the differentiation response was -13.1% (inactive).
`CC(C)NCC(O)COc1ccc(CC(N)=O)cc1` (stereo not given): in assay [1], the percent of DMSO control GFP is 99.2% (inactive). For the same compound, the GFP response vs DMSO in [2] was 100% (inactive); in [4], 97.3% (inactive). The percent response of DMSO control in assay [3] is 105% (inactive). Further, the GFP response, % of DMSO in assay [5] was 99.1% (inactive). The same compound came in with a double positive events in assay [6] of 61.8%. In addition, the vesicle binding response in assay [6] was 127% (inactive). For the same compound, the inhibition in assay [7] was -2.53% (inactive); in assay [10], -8.74% (inactive); in [14], 6% (inactive). Also, the superoxide response (% of plate) in assay [8] was 82.7% (inactive). The aptamer binding inhibition in [9] is 2% (inactive). Moreover, in assay [11], the response was 0.46% (inactive). Also, the binding (% of control) in assay [12] was 101% (inactive). The efflux inhibition (fraction of control) in [13] was -0.39 (inactive). The differentiation response in assay [15] was -2.69% (inactive).
With `CC(=O)O[C@]1(C(C)=O)CC[C@H]2[C@@H]3C=C(Cl)C4=CC(=O)CC[C@]4(C)[C@H]3CC[C@@]21C`, the percent of DMSO control GFP in assay [1] is 99.3% (inactive). The GFP response vs DMSO in [2] is 89.7% (inactive); in [4], 84.3% (inactive). In [3], the percent response of DMSO control was 102% (inactive). The GFP response, % of DMSO in [5] is 97.2% (inactive). For the same compound, the double positive events in [6] stood at 48.7%. Moreover, the vesicle binding response in assay [6] was 201% (inactive). Moreover, the inhibition in assay [7] is -20.8% (inactive); in assay [10], -12.8% (inactive); in assay [14] it was 9% (inactive). Also, the superoxide response (% of plate) in assay [8] was 108% (inactive). The aptamer binding inhibition in assay [9] is -1% (inactive). Also, in assay [11], the response is -0.6% (inactive). Further, the binding (% of control) in [12] is 105% (inactive). The efflux inhibition (fraction of control) in [13] was -0.12 (inactive). The differentiation response in assay [15] was -9.89% (inactive).
For the compound `Cn1c(=O)c2c(ncn2CC(O)CO)n(C)c1=O` (stereo not given), in assay [1], the percent of DMSO control GFP is 100% (inactive). Further, the GFP response vs DMSO in assay [2] was 99.9% (inactive); in assay [4] it was 104% (inactive). Also, the percent response of DMSO control in assay [3] was 93.9% (inactive). In addition, in assay [5], the GFP response, % of DMSO is 99.4% (inactive). In assay [6], this compound yielded a double positive events of 53.8%. Further, the vesicle binding response in assay [6] was 114% (inactive). In addition, the inhibition in [7] was 11.9% (inactive); in assay [10], -7.53% (inactive); in assay [14] it was 9% (inactive). Besides, the superoxide response (% of plate) in assay [8] is 93.5% (inactive). Moreover, the aptamer binding inhibition in [9] was 2% (inactive). In addition, in assay [11], the response was -0.09% (inactive). Further, the binding (% of control) in assay [12] is 81.7% (inactive). Further, the efflux inhibition (fraction of control) in assay [13] is 0.22 (inactive). The differentiation response in assay [15] was -8.27% (inactive).
Turning to `CCOC(=O)c1ccccc1NC(=O)c1ccc(F)cc1`, the percent of DMSO control GFP in [1] is 101% (inactive). The GFP response vs DMSO in [2] is 108% (inactive); in assay [4] it was 92.3% (inactive). For the same compound, the percent response of DMSO control in assay [3] is 103% (inactive). The GFP response, % of DMSO in assay [5] is 91.8% (inactive). In assay [6], this compound displayed a double positive events of 60.4%. The vesicle binding response in [6] was 102% (inactive). Moreover, the inhibition is 10.9% (inactive) in assay [7], 6.01% (inactive) in assay [10] and 13% (inactive) in assay [14]. For the same compound, the superoxide response (% of plate) in assay [8] is 100% (inactive). Moreover, the aptamer binding inhibition in [9] was 3% (inactive). In addition, the response in [11] was -5.23% (inactive). Besides, the binding (% of control) in [12] is 98.8% (inactive). In assay [13], the efflux inhibition (fraction of control) was 0.37 (inactive). Besides, the differentiation response in [15] was -13.1% (inactive).

(Values after PubChem BioAssay.)
